Experimental data taken from the supplement of paper PMC6607015.
Structures can show the parent of a compound that is named as a salt.

Experiments:
Settings in all cases: compound concentration in added solution (µM; 5 µl added to 20 µl cells): 10; 18 h
[1] = system: A431; experiment: LBPA endosome anti-LBPA integrated intensity (sum per cell), Z-score; higher = more LBPA staining
How it was run: (§1)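 Per-cell integrated LBPA or filipin intensity, whole-cell or within LBPA endosomes, is expressed as Z-scores normalised in AcuityXpress. HeLa MZ or A431 cells, 3,500 per well in 20 µl, sat on 5 µl of 10 µM compound solution in duplicate 384-well imaging plates for 18 h. They were then fixed in 4% PFA, stained, imaged in four 20× fields per well and segmented using MetaXpress.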

[2] = system: HeLa MZ; experiment: as above
How it was run: as §1

[3] = system: A431; experiment: whole-cell filipin (free cholesterol) integrated intensity, Z-score; higher = more cholesterol staining
How it was run: as §1

[4] = system: HeLa MZ; experiment: as above
How it was run: as §1

[5] = system: A431; experiment: filipin (cholesterol) integrated intensity within LBPA endosomes, Z-score; higher = more cholesterol in LBPA endosomes
How it was run: as §1

[6] = system: HeLa MZ; experiment: as above
How it was run: as §1

Row | SMILES | LBPA endosome anti-LBPA integrated intensity (z-score) [1] | LBPA endosome anti-LBPA integrated intensity (z-score) [2] | whole-cell filipin (z-score) [3] | whole-cell filipin (z-score) [4] | filipin (z-score) [5] | filipin (z-score) [6]
1 | CN(C)CCC[C@@]1(c2ccc(F)cc2)OCc2cc(C#N)ccc21 [Escitalopram] | -0.359 | 1.34 | 0.0689 | 0.675 | -0.134 | 0.883
2 | C[N+]1(CCCCC[N+]2(C)CCCC2)CCCC1 [Pentolinium bitartrate] | -0.453 | -0.278 | -0.653 | -0.161 | -0.437 | -0.405
3 | COc1cc2nc(N(C)CCCNC(=O)C3CCCO3)nc(N)c2cc1OC (stereo not drawn) [Alfuzosin hydrochloride] | 1.37 | 1.11 | -0.35 | -0.351 | 0.00526 | 0.128
4 | CN(C)C(=N)NC(=N)N [Metformin hydrochloride] | -0.525 | -0.838 | -0.902 | -0.3 | -0.437 | -0.498
5 | CC(=O)N[C@@H](CC(C)C)C(=O)O [N-Acetyl-L-leucine] | -0.45 | -0.158 | -0.322 | 0.0999 | -0.425 | -0.357
6 | CN(C)CCn1nnnc1SCC1=C(C(=O)O)N2C(=O)[C@@H](NC(=O)Cc3csc(N)n3)[C@H]2SC1 [Cefotiam hydrochloride] | -0.662 | -1.47 | -0.797 | -1.09 | -0.548 | -0.711
7 | CC(c1cc2ccccc2s1)N(O)C(N)=O (stereo not drawn) [Zileuton] | -0.514 | -0.465 | -0.358 | -0.366 | -0.391 | -0.425
8 | CCCCCCC[N+](CC)(CC)CCCCc1ccc(Cl)cc1 [Clofilium tosylate] | -0.496 | -0.791 | -0.98 | -1.56 | -0.614 | -0.77
9 | N#Cc1ccc(C2CCCc3cncn32)cc1 (stereo not drawn) [Fadrozole hydrochloride] | -0.639 | -1.49 | -1.18 | -0.874 | -0.538 | -0.502
10 | CN[C@@H]1[C@H](O)[C@H](NC)[C@H]2O[C@@]3(O)C(=O)C[C@@H](C)O[C@H]3O[C@@H]2[C@H]1O [Spectinomycin dihydrochloride] | -0.507 | -0.585 | -0.388 | -0.158 | -0.451 | -0.309
11 | CC(=O)N(CC(C)C(=O)O)c1c(I)cc(I)c(N)c1I (stereo not drawn) [Iocetamic acid] | -0.0668 | -0.0236 | -0.0512 | 0.178 | -0.262 | -0.476
12 | CCCCC1(COC(=O)CCC(=O)O)C(=O)N(c2ccccc2)N(c2ccccc2)C1=O [Suxibuzone] | -0.274 | 0.271 | -0.0127 | 0.34 | -0.358 | -0.384
13 | CC(=O)[C@H]1CC[C@H]2[C@@H]3CC=C4C[C@@H](O)CC[C@]4(C)[C@H]3CC[C@]12C [Pregnenolone] | 2.84 | 2.65 | 1.33 | 1.33 | 2.1 | 1.2
14 | CCOC(=O)C1=C(C)NC(C)=C(C(=O)OCC)C1c1ccccc1/C=C/C(=O)OC(C)(C)C [Lacidipine] | 0.359 | 1.4 | 0.71 | 1.28 | 0.446 | 0.927
15 | CC(=O)OCC(=O)[C@@]12N=C(C)O[C@@H]1C[C@H]1[C@@H]3CCC4=CC(=O)C=C[C@]4(C)[C@H]3[C@@H](O)C[C@@]12C [Deflazacort] | -0.192 | 0.385 | 0.137 | 0.444 | -0.208 | -0.207
16 | Cc1c(N)c(=O)n(-c2ccccc2)n1C [Ampyrone] | -0.478 | -0.409 | -0.998 | -1.26 | -0.379 | -0.625
17 | N=C(N)NC(=N)NCCc1ccccc1 [Phenformin hydrochloride] | -0.459 | 0.0471 | -0.366 | 1.16 | -0.42 | -0.335
18 | Cn1nnnc1SCC1=C(C(=O)O)N2C(=O)[C@@H](NC(=O)[C@H](O)c3ccccc3)[C@H]2SC1 [Cefamandole sodium salt] | -0.486 | -0.416 | -0.496 | 0.0398 | -0.431 | -0.551
19 | Cc1ccnc(NS(=O)(=O)c2ccc(N)cc2)n1 [Sulfamerazine] | -0.529 | -1.13 | -0.353 | -0.0674 | -0.45 | -0.567
20 | Cn1c(=O)c2c(ncn2CC(O)CO)n(C)c1=O (stereo not drawn) [Diprophylline] | -0.55 | -0.754 | -0.617 | -0.852 | -0.554 | -0.628
21 | C[C@]12CC[C@@H]3c4ccc(O)cc4C[C@@H](CCCCCCCCC[S+]([O-])CCCC(F)(F)C(F)(F)F)[C@H]3[C@@H]1CC[C@@H]2O (stereo partly drawn) [Fulvestrant] | 1.44 | 1.71 | 1.52 | 1.48 | 1.64 | 2.16
22 | CC1(C)OC(=O)NC1=O [Dimethadione] | -0.345 | 0.802 | -0.303 | -0.0416 | -0.341 | -0.341
23 | C#C[C@]1(O)CC[C@H]2[C@@H]3CCC4=CC(=O)CC[C@@H]4[C@H]3CC[C@@]21CC [Norgestrel-(-)-D] | -0.501 | -0.275 | -0.421 | -0.79 | -0.478 | -0.446
